Assay results published in PubChem BioAssay AID2284381 (EPA ToxCast).
Records with an inconclusive call do not appear. Calls of active or inactive are those of the source. Rule for the calls: active = hit-call score of the fitted dose curve at least 0.9, where 1 is the maximum; inconclusive = response in the unintended direction; inactive = score below 0.9.

tested on: Japanese medaka Retinoid X Receptor beta (RXRb), gene 100125505; test: ATG_jmRXRb_EcoTox2: Attagene TRANS-FACTORIAL EcoTox-2 HepG2 Assay for Japanese medaka Retinoid X Receptor beta (RXRb)
Experimental: ATG_EcoTox2 is a cell-based, multiplexed assay created by modifying the existing Attagene TRANS-FACTORIAL system to include a panel of nuclear receptors from some or all the following species: human (Homo sapiens), african clawed frog (Xenopus laevis), rainbow trout (Oncorhynchus mykiss), japanese medaka (Oryzias latipes), and zebrafish (Danio rerio). The ECOTOX2-FACTORIAL format uses HepG2, a human liver cell line, with measurements taken at 24 hours after chemical dosing in a 24-well plate. ATG_jmRXRb_EcoTox2 is one of 29 assay components calculated in the ATG_EcoTox2 assay. It is designed to make measurements of mRNA induction, a form of inducible reporter, as detected with fluorescence intensity signals by Reverse transcription polymerase chain reaction (RT-PCR) and Capillary electrophoresis technology.The assay endpoint ATG_jmRXRb_EcoTox2 was analyzed in the positive analysis fitting direction relative to DMSO as the negative control and baseline of activity. Using a type of inducible reporter, measures of mRNA for gain-of-signal activity can be used to understand the reporter gene at the transcription factor-level as they relate to the gene RXRb. Furthermore, this assay endpoint can be referred to as a primary readout, because this assay has produced multiple assay endpoints where this one serves a reporter gene function. […]
Human liver HepG2 cells are transiently transfected with multiple reporter transcription units (MRTUs) in 6-well plates using FuGene 6 reagent (Roche; 3 ml FuGene/1 mg DNA). […] A major difference between the CIS and TRANS system is that in CIS activities of endogenous TFs are measured, whereas the TRANS assay evaluates changes in activities of exogenous, chimeric NR-Gal4 proteins. […] The fragments were purified using Qiaquick PCR columns (Qiagen), analyzed on an ABI 3130xL genetic analyzer (Applied Biosystems) with peak positions identified by using a set of X-rhodamine (ROX)-labeled MapMarker1000 molecular weight standards (BioVentures). […]

Structure (SMILES) | AC50
[Cl][Sn]([c]1ccccc1)([c]1ccccc1)[c]1ccccc1 | 0.171 µM (active)
O=C(O)C(F)(F)C(F)(F)C(F)(F)C(F)(F)C(F)(F)C(F)(F)C(F)(F)F | 31.4 µM (active)
CCCCOCN(C(=O)CCl)c1c(CC)cccc1CC | 50 µM (active)
